Source: the supplement of paper PMC12024424
Structures can show the parent of a compound that is named as a salt.

What follows are molecules tested on Staphylococcus aureus Sa2 (MRSA, cystic fibrosis isolate) (assay: growth reduction vs untreated control (viable cell count); higher = stronger antibacterial activity; extreme values may be limits of the assay). Details: 0.1 mM; 24 h.
Procedure: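 Single-dose screen of the MedChem Express Drug Repurposing Library (0.1 mM, 1% DMSO) against planktonic MRSA S. aureus Sa2 (CF isolate) in TSB in 96-well plates, 37 °C aerobic, 24 h. Assays were run in triplicate and repeated twice.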
Work on `Cc1ccc(-n2[nH]c(C)c(N=Nc3cccc(-c4cccc(C(=O)O)c4)c3O)c2=O)cc1C` [Eltrombopag (Olamine)] yielded a growth reduction of 100%.
Work on `C=C[C@@](C)(/C=C/c1ccc(O)cc1)CCC=C(C)C` [Bakuchiol] yielded a growth reduction of 100%.
`CCCCCCCCc1ccc(CCC(N)(CO)CO)cc1` [Fingolimod (hydrochloride)] showed a growth reduction of 100%.
`C=Cc1cc(O)cc2nc(-c3ccc(O)c(F)c3)oc12` [Prinaberel] showed a growth reduction of 100%.
Work on `Cc1c2c(nn1C)CSCc1cc(n(C)n1)CSc1cc(c3ccccc3c1)OCCCc1c(C(=O)O)n(C)c3c-2c(Cl)ccc13` yielded a growth reduction of 100%.
With `COc1cc(NC(C)CCCN)c2ncccc2c1` (stereo unspecified) [Primaquine (Diphosphate)] the growth reduction was 94%.
Work on `COCCNCCc1cccc(Nc2ncc3c(n2)-c2ccccc2[C@H](c2ccccc2F)C3)c1` [Derazantinib] yielded a growth reduction of 100%.
With `Clc1ccc(Nc2nnc(Cc3ccncc3)c3ccccc23)cc1` [Vatalanib (dihydrochloride)] the growth reduction was 100%.
`Cc1nc(Nc2ccc(F)cc2)nc(N2CCc3ccccc3C2C)c1C` (stereo unspecified) [Revaprazan (hydrochloride)] was tested, and the growth reduction was 100%.
Work on `Cc1cn(-c2cc(NC(=O)c3ccc(C)c(Nc4nccc(-c5cccnc5)n4)c3)cc(C(F)(F)F)c2)cn1` [Nilotinib] yielded a growth reduction of 92%.
Molecule `Cc1ccc(-c2c(C(=O)CCl)n(CCCO)c3ncnc(N)c23)cc1` has a growth reduction of 100%.
`COc1cc2c(cc1Cc1cccc(Cl)c1F)c(=O)c(C(=O)O)cn2[C@H](CO)C(C)C` [Elvitegravir] showed a growth reduction of 100%.
Molecule `N#CC(c1ccc(Cl)cc1)c1c(Cl)cc(-n2ncc(=O)[nH]c2=O)cc1Cl` (stereo unspecified) [Diclazuril] has a growth reduction of 100%.
`COC(=O)N[C@H](C(=O)N1CCC[C@H]1c1nc(-c2ccc3c(c2)O[C@@H](c2ccccc2)n2c-3cc3cc(-c4c[nH]c([C@@H]5CCCN5C(=O)[C@@H](NC(=O)OC)C(C)C)n4)ccc32)c[nH]1)C(C)C` [Elbasvir] was tested, and the growth reduction was 100%.
`Cc1cc(-c2nc(CN3CCNCC3)no2)cc2c1C(=O)N(Cc1ccc(OC(F)(F)F)cc1)C2` gave a growth reduction of 100%.
For `Clc1ccc(CO/N=C(\Cn2ccnc2)c2ccc(Cl)cc2Cl)c(Cl)c1` [Oxiconazole nitrate], the growth reduction was 100%.
`C=CC(N)CCC(=O)O` (stereo unspecified) [Vigabatrin (hydrochloride)] showed a growth reduction of 100%.
`Cc1ccc2c(=O)c3cccc(CC(=O)O)c3oc2c1C` [Vadimezan] was tested, and the growth reduction was 100%.
With `C[C@]1(O)C[C@@H](c2nc(-c3ccc4ccc(-c5ccccc5)nc4c3)c3c(N)nccn32)C1` [Linsitinib] the growth reduction was 100%.
Work on `O=c1nc(OC[C@@H]2COCCO2)cc2n1CCc1cc(C#CC3CC3)ccc1-2` yielded a growth reduction of 93%.
`CC1(C)CCC2=C(O1)c1ccccc1C(=O)C2=O` [β-Lapachone] was tested, and the growth reduction was 100%.
Molecule `CC(C)(O)c1ccccc1CC[C@@H](SCC1(CC(=O)O)CC1)c1cccc(/C=C/c2ccc3ccc(Cl)cc3n2)c1` [Montelukast (sodium)] has a growth reduction of 100%.
`CC(=O)O[C@@H]1CC[C@@]2(C)[C@@H](CC[C@]3(C)[C@@H]2C(=O)C=C2[C@@H]4[C@@H](C)[C@H](C)CC[C@]4(C)CC[C@]23C)[C@@]1(C)C(=O)O` showed a growth reduction of 100%.
In the case of `CC/C(=C(/c1ccc(/C=C/C(=O)O)cc1)c1ccc2[nH]ncc2c1)c1ccc(F)cc1Cl` [Brilanestrant], the growth reduction is reported as 100%.
`CCCCN(CCCC)C(=O)CN1C[C@H](c2ccc3c(c2)OCO3)[C@@H](C(=O)O)[C@@H]1c1ccc(OC)cc1` [Atrasentan (hydrochloride)] gave a growth reduction of 98%.
Work on `Cc1cc(CC(C)CC(C)(C)C)n(O)c(=O)c1` (stereo unspecified) [Piroctone olamine] yielded a growth reduction of 100%.
